Molecules are shown by their SMILES. Several values for one entry are separate records, joined by “and”; a condition that tells them apart may be missing. Identical values can stand only once.

Holding throughout (assay type): functional
The subject of test [1] is Plasmodium falciparum. In words: GSK_TCMDC: Inhibition of Plasmodium falciparum 3D7 in whole red blood cells, using parasite LDH activity as an index of growth. Test compounds present at 2uM.
In test [2] the test system is Plasmodium falciparum. In words: GSK_TCMDC: Inhibition of Plasmodium falciparum Dd2 in whole red blood cells, using parasite LDH activity as an index of growth. Test compounds present at 2uM.
The test system of the next test is HepG2. Put plainly: GSK_TCMDC: Percent inhibition of human HepG2 cell line. Test compounds present at 10uM.

With `C=C[C@H]1CN2CC[C@H]1C[C@@H]2[C@@H](O)c1ccnc2ccccc12` [CINCHONINE], the Inhibition came to 100% with Plasmodium falciparum [1], 2% in the test on Plasmodium falciparum [2] and 0% in the test on HepG2.
`CCN1CC=C(c2c[nH]c3ccccc23)CC1`: the Inhibition in the test on Plasmodium falciparum [1] is listed as 84%; in the test with Plasmodium falciparum [2], 58%; in the test on HepG2 it was 27%.
In the case of `CC(C)CNCc1cccc(-c2ccc(CN(C(=O)c3cccs3)C3CCN(Cc4ccccc4)CC3)cc2)c1.O=C(O)C(F)(F)F`, the Inhibition in the test on Plasmodium falciparum [1] worked out at 85%; with Plasmodium falciparum [2], 40%; in the test on HepG2, 22%.
As to `c1ccc(C(OCCC2CCN(Cc3cccc4cccnc34)CC2)c2ccccc2)cc1`, the Inhibition was 99% with Plasmodium falciparum [1], 99% in the test with Plasmodium falciparum [2] and 9% in the test with HepG2.
For the molecule `CC(C)(C)c1cc(/C=C/C(=O)NC2CCC(CN3CCC(c4c[nH]c5ccccc45)CC3)CC2)cc(C(C)(C)C)c1O` (configuration not stated), the Inhibition in the test with Plasmodium falciparum [1] is 100%; in the test on Plasmodium falciparum [2] it was 100%; with HepG2, 98% and 99%.
For `CCOc1ccc(CN(CCc2ccc3c(c2)OCO3)Cc2cc(OC)ccc2O)cc1.O=C(O)C(=O)O`, the Inhibition in the test with Plasmodium falciparum [1] was found to be 96%; with Plasmodium falciparum [2], 88%; in the test on HepG2 it was 3%.
For `CCOC(=O)CCCN1C(=O)CN=C(c2ccccc2)c2cc(Cl)ccc21`, the Inhibition in the test on Plasmodium falciparum [1] was determined as 97%; in the test with Plasmodium falciparum [2] it was 47%; in the test with HepG2, 54%.
For the molecule `COCC(=O)N(Cc1ccccc1-c1cccc(CNCCc2ccccc2)c1)C1CCN(Cc2ccccc2)CC1.O=C(O)C(F)(F)F`, the Inhibition stood at 93% with Plasmodium falciparum [1], 36% with Plasmodium falciparum [2] and 21% in the test with HepG2.
In the case of `CC[C@H]1CN2CC[C@H]1C[C@H]2[C@H](O)c1cc(-c2cccc(Cl)c2)nc2ccc(OC)cc12.Cl`, the Inhibition is 98% with Plasmodium falciparum [1], 99% with Plasmodium falciparum [2] and 16% in the test on HepG2.
For `CCCCCSc1cc(O)c(C(CNC)C(C)C)cc1OC.O=C(O)/C=C\C(=O)O` (configuration not stated), the Inhibition in the test on Plasmodium falciparum [1] is given as 100%; in the test with Plasmodium falciparum [2], 99%; in the test with HepG2 it was 5%.
On to `COC(=O)CN(C(=O)/C=C/c1ccc(Cl)c(Cl)c1)C1CCC(CN2CCC(c3c[nH]c4ccccc34)CC2)CC1` (configuration not stated), for which the Inhibition in the test with Plasmodium falciparum [1] amounted to 100%; with Plasmodium falciparum [2], 69%; in the test on HepG2, 31%.
The corresponding values for `C#CCN1CCC2=C(C1)c1c(O)cc(C(C)C(C)CCc3ccc(F)cc3)cc1OC2(C)C` (configuration not stated) are 100%, 99% and 10%.
In the case of `O=C(/C=C/c1ccc(Cl)c(Cl)c1)NCC1CCC(CN2CCC(c3c[nH]c4ccccc34)CC2)CC1` (configuration not stated), the Inhibition in the test on Plasmodium falciparum [1] is 100%; with Plasmodium falciparum [2], 93%; in the test with HepG2, 54%.
The corresponding values for `CC[C@H]1CN2CC[C@@H]1C[C@H]2[C@H](O)c1cc(-c2ccc(Cl)c(Cl)c2)nc2ccc(O)cc12` are 98%, 99% and 0%.
In the case of `CC[C@H]1CN2CC[C@@H]1C[C@H]2[C@H](O)c1cc(N2CCSCC2)nc2ccc(OC)cc12`, the Inhibition in the test on Plasmodium falciparum [1] is 99%; in the test with Plasmodium falciparum [2], 98%; with HepG2, 2%.
Take `O=C(NC1CCN(CCc2c[nH]c3ccc(F)cc23)CC1)c1ncc(-c2ccccc2)[nH]1.O=C(O)C(F)(F)F`: the results for the Inhibition in the test on Plasmodium falciparum [1], in the test on Plasmodium falciparum [2] and in the test on HepG2 were 100%, 69% and 0%, respectively.
With `O=C(/C=C/c1ccc(Cl)c(Cl)c1)N(Cc1ccccc1)C1CCC(CN2CCC(c3c[nH]c4ccccc34)CC2)CC1` (configuration not stated), the Inhibition in the test on Plasmodium falciparum [1] was determined as 100%; with Plasmodium falciparum [2] it was 59%; with HepG2, 37%.
As to `COCCNCc1cccc(-c2ccccc2CN(C(=O)Nc2ccccc2)C2CCN(Cc3ccccc3)CC2)c1.O=C(O)C(F)(F)F`, the Inhibition came to 96% in the test on Plasmodium falciparum [1], 51% in the test with Plasmodium falciparum [2] and 30% with HepG2.
The corresponding values for `COc1ccc(C2CNCc3c2cc(OC)c(OC)c3Cl)cc1.Cl` (configuration not stated) are 98%, 3% and 42%.
Consider `CN(c1ccnc(Nc2ccc(CS(C)(=O)=O)cc2)n1)C1CCN(Cc2ccccc2)CC1`, for which the Inhibition in the test on Plasmodium falciparum [1] turned out to be 83%; in the test on Plasmodium falciparum [2] it was 9%; in the test with HepG2, 10%.
As to `COC(=O)/C=C/C(=O)N[C@@H]1CC[C@@]2(O)[C@H]3Cc4ccc(O)c5c4[C@@]2(CCN3CC2CC2)[C@H]1O5.Cl`, the values for the Inhibition with Plasmodium falciparum [1], in the test on Plasmodium falciparum [2] and in the test with HepG2 were 95%, 66% and 9%, respectively.
Turning to `OC(CNC1CCCCC1)c1ccc(Cl)c(Cl)c1` (configuration not stated), the Inhibition in the test on Plasmodium falciparum [1] is 99%; in the test on Plasmodium falciparum [2], 96%; in the test on HepG2 it was 17%.
Turning to `Cl.OC(CNC1CCCCCCC1)c1ccc(Cl)c(Cl)c1` (configuration not stated), the Inhibition came to 100% in the test on Plasmodium falciparum [1], 99% with Plasmodium falciparum [2] and 17% in the test on HepG2.
Turning to `CC[C@H]1CN2CC[C@@H]1C[C@H]2[C@H](O)c1ccnc2ccc(OC)cc12`, the Inhibition in the test with Plasmodium falciparum [1] stood at 100%; in the test with Plasmodium falciparum [2] it was 61%; in the test on HepG2 it was 0%.
In the case of `O=C(/C=C/c1ccc(Cl)c(Cl)c1)N1CCC(CN2CCC(c3c(-c4ccc(F)cc4)[nH]c4ccccc34)CC2)CC1`, the Inhibition in the test with Plasmodium falciparum [1] was 100%; with Plasmodium falciparum [2], 98%; in the test on HepG2, 19%.
The corresponding values for `O=C1Nc2cccc3c2C1(CCCCCN1CC=C(c2c[nH]c4ccccc24)CC1)CCC3` (configuration not stated) are 94%, 89% and 2%.
The corresponding values for `CNCCN(C)C(=O)Oc1c(Cl)c(C)nc(C)c1-c1ccc(Oc2ccc(OC(F)(F)F)cc2)cc1.Cl` are 97%, 96% and 0%.
As to `CCCCCNC(=N)N/N=C/c1c[nH]c2ccc(OC)cc12.Cl`, the Inhibition in the test on Plasmodium falciparum [1] turned out to be 86%; in the test with Plasmodium falciparum [2], 2%; with HepG2, 16%.
For `COc1ccc(C(=O)C2CC2CN2CC=C(c3c(C)[nH]c4ccccc34)CC2)cc1` (configuration not stated), the values for the Inhibition in the test on Plasmodium falciparum [1], in the test with Plasmodium falciparum [2] and in the test on HepG2 were 96%, 94% and 16%, respectively.

What is called Inhibition is the percentage by which the read-out fell short of the control.

The values above are taken from ChEMBL document CHEMBL1157539, “Thousands of chemical starting points for antimalarial lead identification” (Nature, 2010).
